Results on 16 compounds are retold here after PubChem BioAssay (Tox21).

Assay [1] can be described thus: qHTS assay to identify small molecule antagonists of the glucocorticoid receptor (GR) signaling pathway - cell viability counter screen (AID 720693). Note: nearly all actives have a fitted effect of over 55% in size. Background: In qHTS, concentration-response curves come from the screen itself.
Assay [2] is described as follows: qHTS assay for identifying genotoxic compounds that show differential cytotoxicity against isogenic chicken DT40 cell lines with known DNA damage response pathways - wild type cell line (AID 743012). Note: nearly all actives have a fitted effect of over 60% in size. Note: potency is the fitted concentration of half-maximal effect. Put shortly: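 Quantitative HTS on parental DT40 cells: 40 h compound treatment at 37 C/5% CO2, with viability then determined by CellTiter-Glo luminescence. Values serve as the DNA repair-proficient reference for differential cytotoxicity.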

Assay [3] in a line: qHTS assay for identifying genotoxic compounds that show differential cytotoxicity against isogenic chicken DT40 cell lines with known DNA damage response pathways - Rev3 mutant cell line (AID 743014). Note: nearly all actives have a fitted effect of over 55% in size. Note: potency is the fitted concentration of half-maximal effect.
The nature of assay [4]: qHTS assay for identifying genotoxic compounds that show differential cytotoxicity against isogenic chicken DT40 cell lines with known DNA damage response pathways - Rad54/Ku70 mutant cell line (AID 743015). Note: nearly all actives have a fitted effect of over 60% in size. Note: potency is the fitted concentration of half-maximal effect.
The nature of assay [5]: qHTS assay to identify small molecule antagonists of the androgen receptor (AR) signaling pathway - cell viability counter screen (AID 743033; note: nearly all actives have a fitted effect of over 45% in size).
Assay [6] can be described thus: qHTS assay to identify small molecule antagonists of the androgen receptor (AR) signaling pathway using the MDA cell line - cell viability counter screen (AID 743041; note: nearly all actives have a fitted effect of over 45% in size). Put shortly: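 MDA-kb2 AR-luc cells (MMTV-luciferase, AR/GR responsive) treated with compounds plus R1881 agonist for 16 h at 37C. CellTiter-Fluor added at 15.5 h; fluorescence read after 30 min in the same wells.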

The nature of assay [7]: qHTS assay to identify small molecule antagonists of the thyroid receptor (TR) signaling pathway - cell viability counter screen (AID 743064). Note: nearly all actives have a fitted effect of over 50% in size. Put shortly:
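In-well cytotoxicity read by CellTiter-Fluor (30 min, 37 C) following 23.5 h exposure of GH3 cells bearing a TRE-luciferase sensor. Compounds were added alongside 1 nM (final) T3 to drive TR transactivation.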

A short description of assay [8]: qHTS assay to identify small molecule antagonists of the thyroid receptor (TR) signaling pathway (AID 743065). Note: series mostly up to about 70 µM; nearly all actives have a fitted effect of over 55% in size. The gist of the method: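 GH3.TRE-Luc rat pituitary cells (two TREs driving luciferase) were dosed with compound, then stimulated with 1 nM T3 (final) for 23.5 h at 37 C. ONE-Glo luminescence was the read-out, with CellTiter-Fluor fluorescence as the cytotoxicity counter-screen.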

Assay [9] relates to thyroid hormone receptor (rat, GH3 cells). In words: qHTS assay to identify small molecule agonists of the thyroid receptor (TR) signaling pathway (AID 743066; calls by dose curve).
Assay [10] addresses Estrogen receptor (Homo sapiens) (UniProt P03372). In words: qHTS assay to identify small molecule antagonists of the estrogen receptor alpha (ER-alpha) signaling pathway (AID 743069; active = well fitted curve in the direction sought with a large enough effect in the signal ratio in the repeat runs, not every such curve was filed as active; inconclusive = weak or mixed curves, or effect the other way; inactive = no such curve, though single readings can be large or run the other way; the % refers to the signal ratio). The gist of the method:
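HEK293 ER-alpha-UAS-bla GripTite cells, held overnight in 2% charcoal-stripped FBS, 5,000 cells/well, preincubated 4 h, then compound plus 17beta-estradiol for 18 h at 37C. Beta-lactamase read by LiveBLAzer B/G FRET substrate, 2 h at room temperature.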

A short description of assay [11]: qHTS assay to identify small molecule antagonists of the estrogen receptor alpha (ER-alpha) signaling pathway - cell viability counter screen (AID 743074; calls by dose curve;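 note: HEK293 cells carrying ER-alpha-UAS-bla reporter stimulated with 17beta-estradiol; nearly all actives have a fitted effect of over 45% in size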).
Assay [12] concerns the target Estrogen receptor (Homo sapiens) (UniProt P03372). In words: qHTS assay to identify small molecule agonists of the estrogen receptor alpha (ER-alpha) signaling pathway (AID 743075; calls by dose curve; note: potency is the fitted concentration of half-maximal effect).
Assay [13] shares this target. In words: qHTS assay to identify small molecule agonists of the estrogen receptor alpha (ER-alpha) signaling pathway using the BG1 cell line (AID 743079). Note: nearly all actives have a fitted effect of over 20% in size. Note: potency is the fitted concentration of half-maximal effect.
The nature of assay [14]: qHTS assay to identify small molecule antagonists of the estrogen receptor alpha (ER-alpha) signaling pathway using the BG1 cell line (AID 743080; calls by dose curve;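 note: BG1 cells stimulated with 17beta-estradiol alongside compound; series mostly up to about 70 µM; nearly all actives have a fitted effect of over 25% in size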). Put shortly: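 Luciferase inhibition measured with ONE-Glo after 30 min at RT in BG1Luc4E2 cells given test compounds and 17beta-estradiol for 21.5 h at 37 C; CellTiter-Fluor viability read in the same wells beforehand.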
Assay [15] in a line: qHTS assay to identify small molecule antagonists of the estrogen receptor alpha (ER-alpha) signaling pathway using the BG1 cell line - cell viability counter screen (AID 743081).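 Note: compound given together with 17beta-estradiol as the ER stimulus; series mostly up to about 70 µM; nearly all actives have a fitted effect of over 45% in size.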
The target in the next assay is Aromatase (Homo sapiens) (UniProt P11511). In words: qHTS assay to identify aromatase inhibitors (AID 743083). Note: series mostly up to about 70 µM; nearly all actives have a fitted effect of over 55% in size.
Assay [16] addresses Androgen receptor (Homo sapiens) (UniProt P10275). In words: qHTS assay to identify small molecule agonists of the androgen receptor (AR) signaling pathway (AID 743036; active = well fitted activation curve with a large enough effect in the signal ratio in the repeat runs, with a control signal flat, not every such curve was filed as active; inconclusive = weak or mixed curves, or effect the other way; inactive = no such curve, though single readings can be large or run the other way; the % refers to the signal ratio). The gist of the method: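 Activation was read as beta-lactamase FRET signal from LiveBLAzer B/G substrate, added for 2 h at room temperature. Before that, GeneBLAzer AR-UAS-bla GripTite (HEK293) cells had 16 h compound exposure at 37C.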

The target is the same in assay [17]. In words: qHTS assay to identify small molecule agonists of the androgen receptor (AR) signaling pathway using the MDA cell line (AID 743040; note: nearly all actives have a fitted effect of over 20% in size). Put shortly:
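MDA-kb2 breast carcinoma cells carrying MMTV-luciferase (responsive to AR and GR), plated 5 h then treated 16 h with compounds at 37C, 0% CO2. Read-out was ONE-Glo luminescence after 30 min at room temperature.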

Assay [18] has the same target. In words: qHTS assay to identify small molecule antagonists of the androgen receptor (AR) signaling pathway using the MDA cell line (AID 743042; note: nearly all actives have a fitted effect of over 55% in size). The gist of the method:
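MDA-kb2 breast carcinoma cells carrying MMTV-luciferase (AR/GR responsive) were co-treated with compounds and the agonist R1881 for 16 h at 37C. Inhibition read as ONE-Glo luminescence; CellTiter-Fluor fluorescence measured in parallel for cytotoxicity.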

Assay [19] shares this target. In words: qHTS assay to identify small molecule antagonists of the androgen receptor (AR) signaling pathway (AID 743035; active = well fitted inhibition curve with a large enough effect in the signal ratio in the repeat runs, not every such curve was filed as active; inconclusive = weak or mixed curves, or effect the other way; inactive = no such curve, though single readings can be large or run the other way; the % refers to the signal ratio). Put shortly: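 Cell line: GeneBLAzer AR-UAS-bla GripTite (HEK293). Stimulus: R1881 added after compound. Exposure: 16 h, 37C, 5% CO2. Readout: LiveBLAzer B/G FRET fluorescence after 2 h at room temperature.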

Values joined by “and” are separate entries in the source; they are usually repeats but may differ in a detail not shown here. Equal values may be shown once. More than one record can exist for a structure, and the calls need not agree. Active and inactive are the calls of the source. Unless noted, calls come from the whole dose curve; as a rule, active = well fitted curve in the direction sought with a large enough effect in the repeat runs; inconclusive = weak or mixed curves; inactive = no such curve, though single readings can be large; an effect the other way counts as inactive or inconclusive.

Androgen receptor (Homo sapiens), sequence (P10275 whole entry, looked up): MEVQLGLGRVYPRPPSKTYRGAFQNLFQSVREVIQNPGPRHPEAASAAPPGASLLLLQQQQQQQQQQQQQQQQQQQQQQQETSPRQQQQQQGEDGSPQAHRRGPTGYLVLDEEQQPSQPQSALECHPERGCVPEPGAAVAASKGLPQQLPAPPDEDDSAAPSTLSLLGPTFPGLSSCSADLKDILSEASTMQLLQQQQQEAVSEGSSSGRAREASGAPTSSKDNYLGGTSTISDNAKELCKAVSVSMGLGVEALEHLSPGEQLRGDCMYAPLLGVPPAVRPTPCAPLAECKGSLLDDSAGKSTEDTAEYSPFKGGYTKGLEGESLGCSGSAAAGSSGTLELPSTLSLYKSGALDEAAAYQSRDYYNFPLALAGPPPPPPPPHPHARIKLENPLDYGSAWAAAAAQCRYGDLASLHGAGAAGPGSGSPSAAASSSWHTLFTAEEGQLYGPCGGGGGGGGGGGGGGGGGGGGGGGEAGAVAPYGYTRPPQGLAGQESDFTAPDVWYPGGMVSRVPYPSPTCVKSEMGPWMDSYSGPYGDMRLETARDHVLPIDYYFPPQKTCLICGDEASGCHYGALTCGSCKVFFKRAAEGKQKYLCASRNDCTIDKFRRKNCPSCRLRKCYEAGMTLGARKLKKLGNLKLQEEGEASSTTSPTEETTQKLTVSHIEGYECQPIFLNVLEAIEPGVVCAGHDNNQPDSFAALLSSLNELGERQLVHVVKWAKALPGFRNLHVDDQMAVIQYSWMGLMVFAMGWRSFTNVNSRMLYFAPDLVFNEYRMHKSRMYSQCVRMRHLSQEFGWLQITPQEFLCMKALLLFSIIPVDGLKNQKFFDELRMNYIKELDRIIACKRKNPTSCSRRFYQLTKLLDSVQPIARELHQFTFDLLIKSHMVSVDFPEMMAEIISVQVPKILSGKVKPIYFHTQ
Aromatase (Homo sapiens), sequence (P11511 whole entry, looked up): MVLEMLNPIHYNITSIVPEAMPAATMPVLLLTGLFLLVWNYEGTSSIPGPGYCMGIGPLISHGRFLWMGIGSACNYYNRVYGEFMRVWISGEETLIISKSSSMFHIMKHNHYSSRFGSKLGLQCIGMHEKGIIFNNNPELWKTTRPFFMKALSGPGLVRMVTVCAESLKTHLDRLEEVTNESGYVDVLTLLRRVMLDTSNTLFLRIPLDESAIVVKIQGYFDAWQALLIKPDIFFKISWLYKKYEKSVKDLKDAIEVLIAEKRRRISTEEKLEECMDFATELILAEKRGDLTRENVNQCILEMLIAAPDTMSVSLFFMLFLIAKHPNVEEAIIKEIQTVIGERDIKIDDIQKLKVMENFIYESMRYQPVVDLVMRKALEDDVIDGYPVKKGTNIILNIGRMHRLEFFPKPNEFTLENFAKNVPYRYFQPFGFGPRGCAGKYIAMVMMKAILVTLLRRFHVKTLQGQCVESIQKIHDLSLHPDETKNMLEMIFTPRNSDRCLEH
Estrogen receptor (Homo sapiens), sequence (P03372 whole entry, looked up): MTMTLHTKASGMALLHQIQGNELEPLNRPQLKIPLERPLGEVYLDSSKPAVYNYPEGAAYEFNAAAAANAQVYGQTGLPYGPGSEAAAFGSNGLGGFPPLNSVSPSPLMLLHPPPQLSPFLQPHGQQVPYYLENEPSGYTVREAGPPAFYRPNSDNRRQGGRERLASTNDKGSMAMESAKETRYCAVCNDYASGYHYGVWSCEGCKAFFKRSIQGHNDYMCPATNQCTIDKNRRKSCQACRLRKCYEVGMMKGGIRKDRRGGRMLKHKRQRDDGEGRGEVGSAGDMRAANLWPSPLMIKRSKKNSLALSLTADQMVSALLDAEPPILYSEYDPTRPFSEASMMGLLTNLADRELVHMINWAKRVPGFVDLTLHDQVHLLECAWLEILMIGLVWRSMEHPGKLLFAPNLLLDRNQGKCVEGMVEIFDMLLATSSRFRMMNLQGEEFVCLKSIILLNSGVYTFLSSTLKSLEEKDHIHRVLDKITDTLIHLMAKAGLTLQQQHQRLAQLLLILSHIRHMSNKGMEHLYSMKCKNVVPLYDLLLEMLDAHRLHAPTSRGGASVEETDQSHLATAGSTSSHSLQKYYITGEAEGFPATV

Consider `CCOP(=S)(OCC)Oc1cnc2ccccc2n1`, for which the call in assay [1], in assay [5], in assay [6], in assay [9] and in assay [15] was inactive. The Potency in assay [2] was 54.5 µM (active); in assay [3] it was 27.3 µM (active); in assay [4] it was 27.3 µM (active); in assay [12], “inactive and 17.4 µM [inconclusive] (active)”; in assay [13], “inactive and 15.4 µM (active)”. Also, the Potency entry (in assay [7]; in [8]; in assay [10]; in assay [11]; in [14]; in the assay with Aromatase (Homo sapiens)) was “inactive” throughout.
As to `CCNc1nc(NC(C)C)nc(SC)n1`, the call in assay [1], in assay [5], in assay [16], in assay [17], in assay [6] and in assay [18] was inactive. Besides, the outcome in assay [9] and in assay [15] was inactive. For the same compound, the Potency entry in assay [2] was “inactive and 61.1 µM (active)”; in assay [3], 61.1 µM (active); in assay [4], 61.1 µM (active). The Potency result (in [7]; in assay [8]; in assay [11]; with Aromatase (Homo sapiens)) was “inactive” throughout.
As for `Nc1ccccc1C(=O)O`, the outcome in [1], in assay [5], in assay [6], in assay [9] and in assay [15] was inactive. In addition, the Potency entry in assay [2], in [3], in assay [4], in assay [7], in assay [8] and in assay [10] was “inactive” throughout. Also, the Potency result (in assay [11]; in assay [12]; in assay [13]; in assay [14]; in the assay with Aromatase (Homo sapiens)) was “inactive” each time.
For `NCCc1ccc(O)cc1`, the result in assay [1], in assay [5], in [6], in [9] and in [15] was inactive. Moreover, the Potency result in assay [2], in assay [3], in [4], in assay [7], in [8] and in assay [10] was “inactive” throughout. The Potency entry (in assay [11]; in assay [12]; in assay [14]; with Aromatase (Homo sapiens)) was “inactive” each time. For the same compound, the Potency result in [13] was “inactive and 68 µM (active)”.
Regarding `O=[N+]([O-])c1ccc([As](=O)(O)O)cc1`, the compound was called inactive in assay [1], in assay [5], in assay [6], in assay [9] and in assay [15]. Also, the Potency result in assay [2], in [3], in assay [4], in assay [7], in [8] and in assay [10] was “inactive” each time. For the same compound, the Potency entry (in [11]; in assay [12]; in assay [13]; in assay [14]; with Aromatase (Homo sapiens)) was “inactive” each time.
For `COCCl`, the call in assay [1], in assay [5], in [16], in [17], in [6] and in assay [18] was inactive. In addition, the outcome in [9] and in assay [15] was inactive. The Potency result in [2], in assay [4], in assay [19], in assay [7], in assay [8] and in [11] was “inactive” each time. Besides, in the assay with Aromatase (Homo sapiens), the Potency result is “inactive”. The Potency result in assay [3] was “inactive and 13.8 µM (active)”.
On to `O=c1[nH]c2ccccc2c(=O)o1`, for which the compound was classed as inactive in assay [1], in assay [5], in [6], in [9] and in [15]. Also, the Potency entry in assay [2], in [3], in assay [4], in assay [7], in [8] and in assay [10] was “inactive” throughout. For the same compound, the Potency result (in assay [11]; in assay [12]; in [13]; in assay [14]; with Aromatase (Homo sapiens)) was “inactive” throughout.
Regarding `CCC12COCN1COC2`, the call in assay [1], in assay [5], in assay [6], in [9] and in assay [15] was inactive. Also, the Potency result in assay [2], in assay [3], in [4], in assay [7], in assay [8] and in [10] was “inactive” throughout. Besides, the Potency result (in assay [11]; in [12]; in assay [13]; in assay [14]; in the assay with Aromatase (Homo sapiens)) was “inactive” throughout.
With `COP(N)(=O)SC` (stereo not drawn), the result in [1], in assay [5], in [6], in assay [9] and in assay [15] was inactive. For the same compound, the Potency result in [2], in assay [3], in assay [4], in assay [7], in assay [8] and in assay [10] was “inactive” throughout. In addition, the Potency entry (in assay [11]; in assay [12]; in assay [13]; in assay [14]; with Aromatase (Homo sapiens)) was “inactive” each time.
Take `CC1C=[C-]C=C1.[C-]#[O+].[C-]#[O+].[C-]#[O+].[Mn]`: the compound was classed as inactive in [1], in assay [5], in assay [6], in [9] and in assay [15]. Also, the Potency entry in [2], in assay [3], in assay [4], in assay [7], in assay [8] and in assay [10] was “inactive” each time. The Potency result (in assay [11]; in [12]; in [13]; in [14]; in the assay with Aromatase (Homo sapiens)) was “inactive” throughout.
As to `CCOC(=O)c1ccccc1C(=O)OCC`, the compound was classed as inactive in [1], in assay [5], in [6], in assay [9] and in assay [15]. The Potency result in assay [2], in assay [3], in assay [4], in assay [7], in assay [8] and in assay [10] was “inactive” each time. Also, the Potency result (in assay [11]; in assay [12]; in assay [13]; in assay [14]; in the assay with Aromatase (Homo sapiens)) was “inactive” each time.
As to `C#CCN(C)[C@H](C)Cc1ccccc1`, the call in [1], in assay [5], in assay [6], in assay [9] and in assay [15] was inactive. Moreover, the Potency entry in [2], in assay [3], in assay [4], in assay [7], in assay [8] and in assay [10] was “inactive” throughout. Also, the Potency entry (in assay [11]; in assay [12]; in assay [13]; in assay [14]; with Aromatase (Homo sapiens)) was “inactive” each time.
Consider `CC(C)C1(C)N=C(c2nc3ccccc3cc2C(=O)O)NC1=O` (stereo not drawn), for which the compound was called inactive in assay [1], in assay [5], in assay [6], in assay [9] and in [15]. In addition, the Potency result in assay [2], in assay [3], in assay [4], in [7], in [8] and in assay [10] was “inactive” throughout. The Potency result (in [11]; in assay [12]; in assay [13]; in [14]; with Aromatase (Homo sapiens)) was “inactive” in each case.
As for `O=NN1CCCC1`, the outcome in assay [1], in assay [5], in assay [6], in assay [9] and in assay [15] was inactive. Further, the Potency entry in [2], in [3], in [4], in assay [7], in assay [8] and in assay [10] was “inactive” throughout. Further, the Potency result (in [11]; in assay [12]; in assay [13]; in assay [14]; with Aromatase (Homo sapiens)) was “inactive” throughout.
Take `O=C(NC(=O)c1c(F)cccc1F)Nc1cc(Cl)c(OC(F)(F)C(F)C(F)(F)F)cc1Cl` (stereo not drawn): the call in assay [1], in assay [5], in [16], in assay [17], in assay [6] and in [9] was inactive. Also, the compound was classed as inactive in assay [15]. Moreover, the Potency is 3.35 µM (active) in assay [2]; 4.22 µM (active) in [3]; 5.96 µM (active) and 21.7 µM (active) in [4]. For the same compound, the Potency result in assay [19], in assay [7], in assay [8], in [10], in assay [11] and in [12] was “inactive” throughout. Moreover, the Potency result (in assay [13]; in assay [14]; in the assay with Aromatase (Homo sapiens)) was “inactive” in each case.
For the compound `CC(Oc1ccc(Cl)cc1Cl)C(=O)O` (stereo not drawn), the call in [1], in assay [5], in assay [6], in assay [9] and in assay [15] was inactive. Further, the Potency entry in assay [2], in assay [3], in [4], in [7], in [8] and in [10] was “inactive” each time. The Potency result (in assay [11]; in assay [12]; in assay [13]; in assay [14]; in the assay with Aromatase (Homo sapiens)) was “inactive” each time.
